Experimental data taken from PubChem BioAssay (NCI).
This is part of a sample that, as a whole, favours compounds with a hit. Of some 83,000 tested, about 20% had one in any assay.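 Values shown are percent growth following 48 h exposure of cells in 96-well plates to a single concentration of compound; below 10 was considered active.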 Calls of active or inactive are those of the source.

Assays:
Assay in all cases: NCI-60 one-dose screen, 48 h (100 = growth as untreated, 0 = no growth, -100 = all killed)
Settings in all cases: 10 µM unless noted
DU-145 prostate = system: DU-145 prostate
K-562 leukemia = system: K-562 leukemia
MALME-3M melanoma = system: MALME-3M melanoma
MDA-MB-231 breast = system: MDA-MB-231 breast
RXF 393 renal = system: RXF 393 renal
SF-268 CNS = system: SF-268 CNS
SF-295 CNS = system: SF-295 CNS
SF-539 CNS = system: SF-539 CNS
UACC-257 melanoma = system: UACC-257 melanoma
M14 melanoma = system: M14 melanoma

Measured: growth

CCCc1cc2cc(-n3nc(CC)c4c3CC(C)(C)CC4=O)cc(NC3CCC(O)CC3)c2c(=O)[nH]1 (stereo not given)
inactive: DU-145 prostate 40.2% | K-562 leukemia 10.9% | SF-268 CNS 49.3% | SF-295 CNS 28.5% | UACC-257 melanoma 29.1% | M14 melanoma 27.2%
active: MALME-3M melanoma 8.74% | MDA-MB-231 breast 7.65% | RXF 393 renal -15.8% | SF-539 CNS 4.55%

CCN(CC)c1ccc(/C=N/NC(=O)c2ccc(S(N)(=O)=O)cc2)cc1
inactive: DU-145 prostate 34.7% | K-562 leukemia 14.7% | MDA-MB-231 breast 38.3% | SF-268 CNS 29.4% | SF-295 CNS 16% | SF-539 CNS 17%
active: MALME-3M melanoma 8.81% | RXF 393 renal -6.07% | UACC-257 melanoma 2.22% | M14 melanoma -1.23%

CN(C)CC(=O)Nc1nc(-c2cccc(NS(=O)(=O)c3cccc4c(N(C)C)cccc34)c2)cs1
inactive: DU-145 prostate 103% | K-562 leukemia 65.1% | MALME-3M melanoma 85.2% | MDA-MB-231 breast 83.8% | RXF 393 renal 88.5% | SF-268 CNS 96.4% | SF-295 CNS 70.4% | SF-539 CNS 93.3% | UACC-257 melanoma 86% | M14 melanoma 100%

C#C[C@]1(O)CC[C@H]2[C@@H]3CC=C4c5sc(Nc6ccc(C)cn6)nc5CC[C@]4(C)[C@H]3CC[C@@]21C
active: K-562 leukemia -2.56% | MALME-3M melanoma -31.4% | MDA-MB-231 breast -1.2% | RXF 393 renal -78.6% | SF-268 CNS -7.73% | SF-295 CNS -70.2% | SF-539 CNS -66.8% | UACC-257 melanoma -42.8% | M14 melanoma -48.8%
inactive: DU-145 prostate 27.9%

O=C(N/N=C\c1ccc([N+](=O)[O-])cc1)c1ccc2nc(-c3ccc(Br)cc3)[nH]c2c1
inactive: DU-145 prostate 28.2% | MDA-MB-231 breast 62.4% | RXF 393 renal 11.5% | SF-268 CNS 44.7% | SF-295 CNS 25.1% | SF-539 CNS 28.2% | UACC-257 melanoma 18.2%
active: K-562 leukemia 2.69% | MALME-3M melanoma 6.94% | M14 melanoma 3.52%

O=C(/C=C/c1cccc(C(F)(F)F)c1)Nc1cccc(C(F)(F)F)c1
inactive: DU-145 prostate 30.1% | K-562 leukemia 23.2% | MALME-3M melanoma 84.7% | MDA-MB-231 breast 108% | RXF 393 renal 88.7% | SF-268 CNS 70.7% | SF-295 CNS 10.5% | SF-539 CNS 97.1% | UACC-257 melanoma 87.5% | M14 melanoma 56.8%

Cn1cc(-c2cc3ncnc(Nc4ccc(CC(=O)Nc5nc(C(C)(C)C)cs5)cc4)c3s2)cn1
inactive: DU-145 prostate 38% | K-562 leukemia 16.2% | MALME-3M melanoma 55.9% | MDA-MB-231 breast 45.6% | RXF 393 renal 26.4% | SF-268 CNS 56.2% | SF-295 CNS 69.6% | SF-539 CNS 29.1% | UACC-257 melanoma 79.1% | M14 melanoma 41.5%

Cc1ccc(C)c(NC2=C(Cl)C(=O)c3nc(C)ccc3C2=O)c1
active: DU-145 prostate -76.4% | K-562 leukemia 1.06% | MALME-3M melanoma -52.4% | MDA-MB-231 breast -14.5% | RXF 393 renal -43.5% | SF-268 CNS -1.66% | SF-295 CNS -24.1% | SF-539 CNS -95.1% | UACC-257 melanoma -87.7% | M14 melanoma -55.8%

Cc1ccc2c(n1)C(=O)C(Cl)=C(Nc1cccc(C(F)(F)F)c1)C2=O
inactive: DU-145 prostate 98.7% | MDA-MB-231 breast 54.7% | SF-268 CNS 100% | SF-295 CNS 110% | SF-539 CNS 106% | M14 melanoma 80.4%
active: K-562 leukemia 3.08% | MALME-3M melanoma -5.42% | RXF 393 renal -1.18% | UACC-257 melanoma -4.17%

O=C(/C=C/c1cccc(F)c1)c1cccc(OCCCOc2cccc(C(=O)/C=C/c3cccc(F)c3)c2)c1
active: SF-295 CNS -19.8%
inactive: DU-145 prostate 86.6% | K-562 leukemia 21.7% | MALME-3M melanoma 99.4% | MDA-MB-231 breast 81% | RXF 393 renal 70.1% | SF-268 CNS 92.1% | SF-539 CNS 92.3% | UACC-257 melanoma 107% | M14 melanoma 92%

Cc1ccc(S(=O)(=O)NCCCNc2nc(Nc3ccc(N4CCN(C)CC4)cc3)nc3ccsc23)cc1
inactive: DU-145 prostate 42.7% | K-562 leukemia 13.3% | MDA-MB-231 breast 23% | SF-268 CNS 42%
active: MALME-3M melanoma -87.9% | RXF 393 renal -59.3% | SF-295 CNS -41.6% | SF-539 CNS -80.8% | UACC-257 melanoma -73.2% | M14 melanoma -69.6%

C#CCOc1cccc(/C(N)=N/C(N)=N/c2nc3ccccc3s2)c1
inactive: DU-145 prostate 97.4% | K-562 leukemia 82.2% | MALME-3M melanoma 111% | MDA-MB-231 breast 81.9% | RXF 393 renal 116% | SF-268 CNS 100% | SF-295 CNS 31.2% | SF-539 CNS 105% | UACC-257 melanoma 107% | M14 melanoma 95.8%

Cc1cc(NS(=O)(=O)c2ccc(NC(=O)CSc3nc4ccccc4c(=O)n3-c3ccccc3)cc2)no1
inactive: DU-145 prostate 108% | K-562 leukemia 54.1% | MALME-3M melanoma 94.7% | MDA-MB-231 breast 98.7% | RXF 393 renal 93.8% | SF-268 CNS 98.9% | SF-295 CNS 99.2% | SF-539 CNS 95.3% | UACC-257 melanoma 98.4% | M14 melanoma 90.3%

CCN1CCN(c2ccc(NC(=O)Nc3ccc4c(ccn4-c4ccnc(C(=O)NC)c4)c3)cc2C(F)(F)F)CC1
inactive: DU-145 prostate 86% | MDA-MB-231 breast 58.1% | SF-268 CNS 83.9% | UACC-257 melanoma 96.7% | M14 melanoma 17.9%
active: K-562 leukemia -9.49% | MALME-3M melanoma -65.2% | RXF 393 renal -30.7% | SF-295 CNS -47.1% | SF-539 CNS -55.3%

COc1ccc(NC(=O)CCCCCCNC(=O)C(O)(O)C(F)(F)F)cc1
inactive: DU-145 prostate 28.7% | K-562 leukemia 21.7% | MALME-3M melanoma 18.8% | MDA-MB-231 breast 59.5% | SF-268 CNS 56.5% | SF-295 CNS 24.3% | SF-539 CNS 48.7% | UACC-257 melanoma 48.7% | M14 melanoma 49.6%
active: RXF 393 renal 0.972%

O=C(CCCCCC/C=C\c1csc(Br)n1)NO
inactive: DU-145 prostate 87.7% | K-562 leukemia 50.5% | MALME-3M melanoma 66.7% | MDA-MB-231 breast 98.4% | RXF 393 renal 97% | SF-268 CNS 108% | SF-295 CNS 95.4% | SF-539 CNS 78.9% | UACC-257 melanoma 82% | M14 melanoma 93.9%

COc1ccc(/C(=N\N=C(N)N)c2ccc(Cl)cc2)cc1OC
inactive: DU-145 prostate 90.3% | K-562 leukemia 49.6% | MALME-3M melanoma 90% | MDA-MB-231 breast 71% | RXF 393 renal 54.3% | SF-268 CNS 59.9% | SF-295 CNS 71.8% | SF-539 CNS 83% | UACC-257 melanoma 90.2% | M14 melanoma 65.5%

CSc1ccc(/C(=N/N=C(N)N)c2ccc(F)cc2)cc1
active: K-562 leukemia 0.0764% | RXF 393 renal -4.77% | M14 melanoma 3.79%
inactive: DU-145 prostate 20.9% | MALME-3M melanoma 90.4% | MDA-MB-231 breast 24.2% | SF-268 CNS 36.3% | SF-295 CNS 11.8% | SF-539 CNS 10.4% | UACC-257 melanoma 66.1%

CCCCCN1C(=O)/C(=c2\sc3n(c2=O)C2C(NN=3)N(CC)C(=O)N2CC)c2cccc(C)c21 (stereo not given)
inactive: DU-145 prostate 76.6% | K-562 leukemia 16.2% | MALME-3M melanoma 51.6% | MDA-MB-231 breast 62.4% | RXF 393 renal 15.1% | SF-268 CNS 56.9% | SF-295 CNS 45% | SF-539 CNS 23.8% | UACC-257 melanoma 79.8% | M14 melanoma 51.4%

C/C(=N\NC(N)=S)c1nnn(-c2ccc([N+](=O)[O-])cc2)c1C
inactive: DU-145 prostate 104% | K-562 leukemia 119% | MALME-3M melanoma 92.8% | MDA-MB-231 breast 96.2% | RXF 393 renal 66.2% | SF-268 CNS 97% | SF-295 CNS 98.8% | SF-539 CNS 97.5% | UACC-257 melanoma 98.4% | M14 melanoma 99.5%

CC1CC(=O)C2=C(C1)Nc1ccc(Br)cc1CC2c1c[nH]c2ccc(Br)cc12 (stereo not given)
inactive: DU-145 prostate 71.6% | K-562 leukemia 21.6% | MALME-3M melanoma 59.3% | MDA-MB-231 breast 68.8% | RXF 393 renal 69% | SF-268 CNS 67.8% | SF-539 CNS 54.8% | UACC-257 melanoma 67.9% | M14 melanoma 29%
active: SF-295 CNS 4.8%

CCc1cc2c(cc1Cl)nc1c(=O)[nH]c(=O)nc-1n2CCOCC(C)C
inactive: DU-145 prostate 95% | K-562 leukemia 42.1% | MDA-MB-231 breast 55.8% | RXF 393 renal 80.5% | SF-268 CNS 80% | SF-295 CNS 60% | SF-539 CNS 79.3% | UACC-257 melanoma 36.6% | M14 melanoma 49.4%
active: MALME-3M melanoma 2.24%

O=C(CSc1nnc(-c2ccc(Cl)cc2)n1-c1ccccc1)Nc1ccc(Cl)cc1
active: SF-539 CNS -15%
inactive: DU-145 prostate 62.1% | K-562 leukemia 59.1% | MALME-3M melanoma 51% | MDA-MB-231 breast 12.9% | RXF 393 renal 22.9% | SF-268 CNS 41.4% | SF-295 CNS 17.2% | UACC-257 melanoma 88.2% | M14 melanoma 62.7%

Cn1cc(C2=C(c3coc4cc(Br)ccc34)C(=O)NC2=O)c2ccccc21
inactive: DU-145 prostate 108% | K-562 leukemia 27.4% | MALME-3M melanoma 104% | MDA-MB-231 breast 87.8% | RXF 393 renal 66.3% | SF-268 CNS 83.5% | SF-295 CNS 86.9% | SF-539 CNS 69.5% | UACC-257 melanoma 100% | M14 melanoma 68.7%

N#CC1=C2NCCCNc3oc(nc3C#N)Cc3ccccc3CC(=N1)O2
inactive: DU-145 prostate 99% | K-562 leukemia 12% | MALME-3M melanoma 97.8% | MDA-MB-231 breast 97.6% | RXF 393 renal 93.2% | SF-268 CNS 101% | SF-295 CNS 108% | SF-539 CNS 99.2% | UACC-257 melanoma 92.2% | M14 melanoma 86.4%

CN1CCN(c2ccc(Nc3nc(NCCCNS(=O)(=O)c4cccc(F)c4)c4sccc4n3)cc2)CC1
active: MALME-3M melanoma -83.6% | RXF 393 renal -71.4% | SF-295 CNS 6.24% | SF-539 CNS -80.4% | UACC-257 melanoma -64% | M14 melanoma -62.2%
inactive: DU-145 prostate 43.4% | K-562 leukemia 12.5% | MDA-MB-231 breast 36.1% | SF-268 CNS 44.2%
